Results on eight compounds are retold here after PubChem BioAssay (Tox21).

“And” between values parts separate entries of the source, which are not always exact repeats. Identical values can stand only once. Records with an inconclusive call do not appear. Some compounds were tested as several samples or in several runs, with calls that do not always agree. The source made the active and inactive calls. Unless noted, calls come from the whole dose curve; as a rule, active = well fitted curve in the direction sought with a large enough effect in the repeat runs; inconclusive = weak or mixed curves; inactive = no such curve, though single readings can be large; an effect the other way counts as inactive or inconclusive.

A short description of test [1]: qHTS assay for small molecules that induce genotoxicity in human embryonic kidney cells expressing luciferase-tagged ATAD5 (AID 651632). Note: nearly all actives have a fitted effect of over 15% in size. The method, boiled down:
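HEK293T cells carrying luciferase-tagged ATAD5 were given compound or DMSO vehicle and incubated 16 hr at 37C, 5% CO2. Luciferase activity was read after 30 min at room temperature with Amplite; a rise signals genotoxic stress.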
Background: In qHTS, concentration-response curves come from the screen itself.

Test [2] is described as follows: qHTS assay for small molecule agonists of the p53 signaling pathway - cell viability (AID 651633; calls by dose curve;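 note: p53RE-bla HCT reporter cells with a stable beta-lactamase p53 reporter; series mostly up to about 83 µM; nearly all actives have a fitted effect of over 30% in size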). An outline of the steps: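 p53RE-bla cells, seeded at 4,000 per well and rested 5 h at 37 C/5% CO2, received compounds in DMSO for 16 h at 37 C. CellTiter-Glo was then added, and luminescence was read after 30 min at room temperature to gauge cytotoxicity.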
Test [3] is described as follows: qHTS assay for small molecules that induce genotoxicity in human embryonic kidney cells expressing luciferase-tagged ATAD5 - cell viability (AID 651634; calls by dose curve; note: nearly all actives have a fitted effect of over 25% in size; note: potency is the fitted concentration of half-maximal effect). The method, boiled down: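 HEK293T cells carrying luciferase-tagged ATAD5, 2,000 cells/well, exposed to compound for 15.5 hr at 37C. Viability read as live-cell protease activity by CellTiter-Fluor fluorescence after 30 min at 37C.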

A short description of test [4]: qHTS assay for small molecule disruptors of the mitochondrial membrane potential - cell viability (AID 720634; calls by dose curve; note: nearly all actives have a fitted effect of over 20% in size; note: potency is the fitted concentration of half-maximal effect). An outline of the steps: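 HepG2 cells, 2,000 per well, attached overnight, then treated 1 hr at 37 C, 5% CO2. Viability read as ATP by CellTiter-Glo luminescence after 30 min at room temperature. Read in the same wells as the m-MPI membrane-potential dye assay.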

Test [5] can be described thus: qHTS assay to test for compound auto fluorescence at 590 nm (red) in HepG2 cells (AID 720674). The method, boiled down:
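Rose Bengal sodium served as the red fluorophore standard. HepG2 monolayers (overnight attachment, MEM with 10% FBS) were exposed to test compounds for 1 hr at 37 C and read at Ex 540/Em 590 nm.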

Test [6] can be described thus: qHTS assay to test for compound auto fluorescence at 535 nm (green) in HepG2 cells (AID 720675).
Test [7] in a line: qHTS assay to test for compound auto fluorescence at 460 nm (blue) in HEK293 cells (AID 720678). An outline of the steps: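 Measured: blue fluorescence (Ex 405/Em 460 nm) of compound-treated HEK293 cells, incubated overnight at 37C with 5% CO2 and scaled to triamterene equivalents.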
The nature of test [8]: qHTS assay to test for compound auto fluorescence at 590 nm (red) in HEK293 cells (AID 720679). An outline of the steps:
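Using HEK293 cells at 2,000 per well, the screen added 23 nL of each compound after cell attachment and incubated overnight (37C, 5% CO2). The plate reader then captured red-label fluorescence, Ex/Em 540/590nm.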

Test [9] is described as follows: qHTS assay to test for compound auto fluorescence at 535 nm (green) in HEK293 cells (AID 720680).
Test [10] in a line: qHTS assay to test for compound auto fluorescence at 460 nm (blue) in HEK293 cell free culture (AID 720681). An outline of the steps: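 Test compounds were pinned into cell-free culture medium (DMEM with 10% FBS) and fluorescence was read directly at Ex/Em 405/460 nm. Signals were expressed as fluorescence equivalents of triamterene, with DMSO vehicle as control.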
Test [11] in a line: qHTS assay to test for compound auto fluorescence at 535 nm (green) in HEK293 cell free culture (AID 720682). The method, boiled down:
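Intrinsic compound fluorescence is measured in culture medium containing 10% FBS, with excitation at 485 nm and detection at 535 nm, referenced to fluorescein.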

Test [12] is described as follows: qHTS assay to test for compound auto fluorescence at 590 nm (red) in HEK293 cell free culture (AID 720683). The method, boiled down:
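Tox21 10K library compounds were pinned into cell-free DMEM with 10% FBS and fluorescence was read at excitation 540 nm. Activity is expressed as Rose Bengal sodium equivalency.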

Test [13] is described as follows: qHTS assay to test for compound auto fluorescence at 590 nm (red) in HepG2 cell free culture (AID 720684). An outline of the steps: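 Red fluorescence (540 nm excitation, 590 nm emission) was measured after compound transfer into cell-free MEM supplemented with 10% FBS. Values are equivalencies against Rose Bengal sodium.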
Test [14] can be described thus: qHTS assay to test for compound auto fluorescence at 460 nm (blue) in HepG2 cell free culture (AID 720685). The method, boiled down: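 Compound (23 nL) or DMSO pinned into cell-free MEM with 10% FBS; blue fluorescence read at 405/460 nm excitation/emission, expressed as auto-fluorescence equivalency to triamterene.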
Test [15] is described as follows: qHTS assay to test for compound auto fluorescence at 535 nm (green) in HepG2 cell free culture (AID 720686).
Test [16] is described as follows: qHTS assay to test for compound auto fluorescence at 460 nm (blue) in HepG2 cells (AID 720687). The method, boiled down:
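Cells (2,000/well in MEM with 10% FBS) attached overnight at 37 C, then were exposed to compound or DMSO for 1 hr at 37 C, 5% CO2. Fluorescence read at Ex/Em 405/460 nm, expressed as triamterene-equivalent signal.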

In test [17] the target is Glucocorticoid receptor (Homo sapiens) (UniProt P04150). The test can be described thus: qHTS assay to identify small molecule agonists of the glucocorticoid receptor (GR) signaling pathway (AID 720691; active = well fitted activation curve with a large enough effect in the signal ratio in the repeat runs, not every such curve was filed as active; the % refers to the signal ratio). An outline of the steps: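 GR-bla HeLa cells carrying a GRE-driven beta-lactamase reporter, exposed to compounds for 18 h at 37 C. Reporter activation read as fluorescence after 2 h with LiveBLAzer B/G FRET substrate at room temperature.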

For test [18] the target is unchanged. Kind of test: qHTS assay to identify small molecule antagonists of the glucocorticoid receptor (GR) signaling pathway (AID 720692; active = well fitted inhibition curve with a large enough effect in the signal ratio in the repeat runs, not every such curve was filed as active; the % refers to the signal ratio; note: potency is the fitted concentration of half-maximal effect). An outline of the steps:
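GR-bla HeLa cells carrying a GRE-driven beta-lactamase reporter received compound after 4 h plating, then dexamethasone (5 nM final). After 18 h at 37C, the FRET substrate was loaded for 2 h at room temperature and fluorescence read.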

Test [19] in a line: qHTS assay for small molecule disruptors of the mitochondrial membrane potential (AID 720635). An outline of the steps: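 HepG2 cells (2,000/well) attached overnight at 37C, then took compound for 1 hr at 37C, 5% CO2. Mito-MPS dye was added for 30 min; fluorescence was read at 490/535 nm (monomers) and 540/590 nm (aggregates).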
Test [20] is described as follows: qHTS assay for small molecule agonists of the p53 signaling pathway (AID 651631; calls by dose curve; note: nearly all actives have a fitted effect of over 15% in size; note: potency is the fitted concentration of half-maximal effect). An outline of the steps:
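Fluorescence intensity from cleaved LiveBLAzer B/G substrate (2 h, room temperature) served as the signal. Beforehand, HCT-116 reporter cells bearing p53 response elements were treated 16 h at 37 °C with DMSO-dissolved compounds.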

Sequence of Glucocorticoid receptor (Homo sapiens) (P04150 whole entry, looked up): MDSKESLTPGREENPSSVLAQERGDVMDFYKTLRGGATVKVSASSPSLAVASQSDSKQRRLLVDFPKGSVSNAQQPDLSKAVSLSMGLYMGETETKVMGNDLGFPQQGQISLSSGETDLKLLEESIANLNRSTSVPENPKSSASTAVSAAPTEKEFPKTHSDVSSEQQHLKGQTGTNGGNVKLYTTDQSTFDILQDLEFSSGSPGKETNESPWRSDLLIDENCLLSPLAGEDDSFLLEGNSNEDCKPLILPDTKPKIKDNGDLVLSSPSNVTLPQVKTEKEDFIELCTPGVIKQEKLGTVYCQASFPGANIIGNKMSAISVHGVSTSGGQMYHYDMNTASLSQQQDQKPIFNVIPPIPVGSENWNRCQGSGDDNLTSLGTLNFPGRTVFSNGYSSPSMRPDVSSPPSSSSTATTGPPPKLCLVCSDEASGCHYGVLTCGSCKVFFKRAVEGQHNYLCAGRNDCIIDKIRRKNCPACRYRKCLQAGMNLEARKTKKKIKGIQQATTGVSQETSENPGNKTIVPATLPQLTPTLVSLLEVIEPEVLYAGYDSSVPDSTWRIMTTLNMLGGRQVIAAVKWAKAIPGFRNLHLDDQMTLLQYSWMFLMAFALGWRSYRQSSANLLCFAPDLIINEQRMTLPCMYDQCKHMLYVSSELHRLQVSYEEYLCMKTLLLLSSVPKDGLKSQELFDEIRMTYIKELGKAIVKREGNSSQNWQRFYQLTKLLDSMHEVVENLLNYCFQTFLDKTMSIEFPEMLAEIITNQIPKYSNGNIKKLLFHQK

`COCc1cnc(C2=NC(C)(C(C)C)C(=O)N2)c(C(=O)O)c1` (centres undefined): the Potency entry in test [1], in test [2], in test [3], in test [4], in [17] and in [18] was “inactive” in each case. For the same compound, the compound was classed as inactive in test [5], in test [6], in test [7], in [8], in [9] and in [10]. For the same compound, the outcome in test [11], in [12], in test [13], in test [14], in test [15] and in [16] was inactive.

For `C=C(C)C(=O)OCCCCOC(=O)C(=C)C`, the Potency entry in test [1], in test [2], in test [3], in test [4] and in [18] was “inactive” in each case. The call in [5], in test [6], in test [7], in [8], in test [9] and in test [10] was inactive. The outcome in test [11], in test [12], in [13], in test [14], in [15] and in [16] was inactive.

Regarding `O=C1NC(=O)C(=O)C(=O)N1`, the Potency entry in [1], in test [2], in [3] and in [19] was “inactive” each time. Also, the compound was called inactive in test [5], in test [6], in [7], in test [8], in [9] and in test [10]. For the same compound, the compound was called inactive in [11], in [12], in test [13], in [14], in test [15] and in [16].

Consider `CCC1(CC)C(=O)NC(=O)NC1=O`, for which the Potency entry in [1], in [2], in [3], in test [4], in test [17] and in [18] was “inactive” in each case. Also, the outcome in test [5], in [6], in test [7], in test [8], in test [9] and in test [10] was inactive. Also, the compound was called inactive in test [11], in test [12], in test [13], in test [14], in [15] and in [16].

`C[C@@H]1C[C@@H]([C@H](O)CC2CC(=O)NC(=O)C2)C(=O)[C@@H](C)C1`: the Potency in test [20] was 11.9 µM (active) and inactive; in [3], 1.33 µM (active) and 271 nM (active). Moreover, the Potency entry in test [4] was “inactive”. For the same compound, the outcome in [5], in [7], in [8], in test [9], in [10] and in [11] was inactive. Also, the call in test [13], in test [14], in [15] and in test [16] was inactive.

Consider `O=[N+]([O-])/C=C/c1ccccc1`, for which the Potency was 2.47 µM (active) and 2.43 µM (active) in test [20]; 62.1 µM (active) and inactive in [4]; 15.7 µM (active) and 17.4 µM (active) in test [18]. The call in [5], in test [6], in test [7], in test [8], in [9] and in test [10] was inactive. In addition, the compound was classed as inactive in test [11], in test [12], in test [13], in test [14], in test [15] and in test [16].

Regarding `CCOP(=S)(OCC)Oc1ccc(S(C)=O)cc1` (centres undefined), the Potency result in [1], in test [2], in test [3], in test [4] and in test [19] was “inactive” throughout. For the same compound, the compound was called inactive in test [5], in [6], in [7], in [8], in test [9] and in test [10]. Further, the call in test [11], in test [12], in [13], in test [14], in [15] and in test [16] was inactive.

In the case of `O=C(NC(=O)c1cc(F)c(F)cc1Cl)Nc1cc(F)ccc1N1CCC(C(=O)O)CC1`, the Potency result in test [1], in test [2] and in test [3] was “inactive” throughout. Moreover, the call in test [5], in [6], in test [7], in test [8], in [9] and in test [10] was inactive. Moreover, the result in test [11], in [12], in test [13], in test [14], in test [15] and in test [16] was inactive.
